The structures appear in SMILES notation. Hit rate of the full screen: of about 310,000 compounds, about 1,700 (0.55%) were called active. This is one part of a sample in which actives are shown more often than they occur. Values without a mark were called inactive. No stated cut-off is given here; in the data, active means inhibition above about 50%; inactive means the rest.

For orientation: inhibition means the change of the read-out against control, counted positive when it falls.

Sequence of Histone-lysine N-methyltransferase NSD2 (Homo sapiens) (O96028 whole entry, looked up): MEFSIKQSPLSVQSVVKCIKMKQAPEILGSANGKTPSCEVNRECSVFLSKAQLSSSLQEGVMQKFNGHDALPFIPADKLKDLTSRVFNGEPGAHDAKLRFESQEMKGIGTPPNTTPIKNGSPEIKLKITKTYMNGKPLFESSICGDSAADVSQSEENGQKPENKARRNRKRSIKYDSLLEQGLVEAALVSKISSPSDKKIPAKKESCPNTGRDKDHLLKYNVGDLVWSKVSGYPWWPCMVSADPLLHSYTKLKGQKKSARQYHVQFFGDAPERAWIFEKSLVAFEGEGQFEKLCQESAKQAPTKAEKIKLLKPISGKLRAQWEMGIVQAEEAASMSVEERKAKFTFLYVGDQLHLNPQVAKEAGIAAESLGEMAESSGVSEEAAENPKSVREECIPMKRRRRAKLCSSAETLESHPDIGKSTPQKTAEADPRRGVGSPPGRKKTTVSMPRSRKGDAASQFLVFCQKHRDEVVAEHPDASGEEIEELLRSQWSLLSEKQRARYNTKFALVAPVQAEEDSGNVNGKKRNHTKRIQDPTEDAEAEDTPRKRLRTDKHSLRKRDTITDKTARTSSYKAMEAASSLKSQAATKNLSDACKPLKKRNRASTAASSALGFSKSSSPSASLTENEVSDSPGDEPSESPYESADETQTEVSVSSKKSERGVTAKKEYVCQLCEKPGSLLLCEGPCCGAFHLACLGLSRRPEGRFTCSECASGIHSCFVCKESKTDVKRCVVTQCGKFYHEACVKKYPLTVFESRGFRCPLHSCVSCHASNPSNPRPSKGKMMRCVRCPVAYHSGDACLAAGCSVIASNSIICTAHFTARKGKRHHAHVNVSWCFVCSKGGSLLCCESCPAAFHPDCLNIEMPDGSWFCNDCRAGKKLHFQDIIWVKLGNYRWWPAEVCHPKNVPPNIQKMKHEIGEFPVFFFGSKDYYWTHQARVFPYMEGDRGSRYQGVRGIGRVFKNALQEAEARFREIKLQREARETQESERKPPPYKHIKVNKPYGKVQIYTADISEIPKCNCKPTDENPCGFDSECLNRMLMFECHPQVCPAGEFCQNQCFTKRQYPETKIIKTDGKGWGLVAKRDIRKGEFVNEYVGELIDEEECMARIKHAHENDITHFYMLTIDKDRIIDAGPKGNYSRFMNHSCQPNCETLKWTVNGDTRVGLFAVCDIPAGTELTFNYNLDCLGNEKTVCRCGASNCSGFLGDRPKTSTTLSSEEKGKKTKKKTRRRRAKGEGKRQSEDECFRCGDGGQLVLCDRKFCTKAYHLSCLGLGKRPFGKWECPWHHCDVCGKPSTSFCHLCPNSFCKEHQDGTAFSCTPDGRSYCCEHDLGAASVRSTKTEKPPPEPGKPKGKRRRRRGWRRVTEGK

The experiment has as its target Histone-lysine N-methyltransferase NSD2 (Homo sapiens) (UniProt O96028). Nature of the experiment: blockers of NSD2 lysine methylation activity – biochemical, AlphaScreen, single concentration, set 2, primary screen (AID 743445). As to conditions: NSD2 peptide methylation, 120 min, at 12.5 µM, active compounds read high. On the technique in general: Alpha assays give light when donor and acceptor beads are brought close together.
For `Oc1ccc2ccccc2c1N=Nc1nccs1`, the inhibition was 34.1%.

With `CCCOc1ccc(F)cc1-c1cc(C(=O)NCc2ccc(F)cc2)[nH]n1`, the inhibition is 19.4%.

As to `Cc1ccc(-c2ccc(/C=N/NC(=O)CN3CCOCC3)o2)cc1[N+](=O)[O-]`, the inhibition was 59.9% (active).

For the compound `Cc1ccc(S(=O)(=O)/N=C2\C=C(NS(=O)(=O)c3ccc(C)cc3)C(=O)c3ccccc32)cc1`, the inhibition is 186% (active).

`Oc1c(C=Nc2cccc3nsnc23)ccc2ccccc12`: the inhibition was 109% (active).

As for `CN(C)c1ccc(/C=N/Nc2cc(N3CCOCC3)nc(N3CCOCC3)n2)cc1`, the inhibition is 4.94%.

In the case of `O=C(NCc1ccco1)c1nc(-c2ccccc2)n(-c2ccccc2)n1`, the inhibition is 59.6% (active).

Regarding `OC(c1ccccc1)c1nc(/C=C/c2ccc(C(F)(F)F)cc2)cs1` (stereo not given), the inhibition was -1.07%.

Regarding `O=C(NCc1ccco1)c1nc2ncccn2n1`, the inhibition was -4.87%.

Turning to `CC(=O)N(C1=C(Cl)C(=O)c2ccccc2C1=O)c1ccc(C(=O)O)cc1`, the inhibition is 142% (active).

On to `Cc1occc1C(=O)N/N=C/c1ccc(-c2cccc([N+](=O)[O-])c2)o1`, for which the inhibition is 1.62%.

For `Nn1c(SCC(=O)Nc2ccc(S(N)(=O)=O)cc2)nnc1-c1n[nH]c2c1CCC2`, the inhibition was -3.92%.

Regarding `O=C(CNS(=O)(=O)c1ccccc1F)N1CCN(c2ccccn2)CC1`, the inhibition was -3.13%.

Turning to `CC(=O)c1c(C)[nH]c(C(=O)NCCCN2CCCC2)c1C`, the inhibition was 7.16%.

Consider `CCc1nc2c(OCCOc3ccccc3)cccn2c1N(C)C(=O)c1cccs1`, for which the inhibition was -0.996%.

Take `Cc1cccc(N2C(=O)c3cccnc3C2=O)c1`: the inhibition is -1.99%.

Regarding `CCN(CC)c1ccc(NC(=O)c2ccc(Cl)nc2)cc1`, the inhibition is 2.22%.

As for `COc1ccc(S(=O)(=O)N2CCCC(C(=O)NCCCn3ccnc3)C2)cc1OC` (stereo not given), the inhibition was 57.8% (active).

Turning to `COc1ccc(CN(CCN2CCOCC2)C(=O)c2ccc(C)cc2)cc1OC`, the inhibition was 6.86%.

`CCCCCCCCC(=O)NCCOc1ccccc1`: the inhibition was 1.73%.

For the compound `c1ccc(CNCc2ccc(CNCc3ccccc3)cc2)cc1`, the inhibition is 1.25%.

For the compound `COc1cc(NC(=O)c2cc(-c3ccc(F)cc3OC(C)C)n[nH]2)cc(OC)c1OC`, the inhibition was -1.66%.

As for `CCCC1CCC2(CCCN2CCOC(=O)NCc2ccccc2)CC1` (stereo not given), the inhibition is -1.02%.

`CCC1=[N+]([O-])C(C)(/C(C)=N\O)N(O)C1(C)C` (stereo not given): the inhibition is 96.5% (active).

In the case of `CCc1nc2ccc(C(=O)NCc3ccc(OC)cc3)cn2c1N(CC)Cc1cccc(Br)c1`, the inhibition is -0.31%.

`C=CCn1c2c(c3ccccc31)CCC2`: the inhibition was 1.47%.

`Cc1nc([N+](=O)[O-])cn1CC(=O)Nc1ccc(Cl)cc1`: the inhibition is -0.868%.

For `O=C(CSc1nc2c(c(=O)[nH]1)CCCC2)N1CCCCC1`, the inhibition was -1.56%.

In the case of `CCOc1ccc(N(CC(=O)Nc2c(C)n(C)n(-c3ccccc3)c2=O)S(=O)(=O)c2ccc(Cl)s2)cc1`, the inhibition was 0.729%.

With `O=C(Nc1ccccc1)N1CCN(Cc2nc3ccccc3c(=O)[nH]2)CC1`, the inhibition is -3.56%.

On to `CC(C)CSc1nnc(-c2cccnc2)n1Cc1ccccc1`, for which the inhibition is -2.26%.

For `O=C(CSc1nnc(-c2ccccn2)n1-c1ccc(Cl)cc1)Nc1ccccc1-c1ccccc1`, the inhibition is -2.53%.

For `N#Cc1ccc(CSc2nnc3ccccn23)cc1`, the inhibition is -1.73%.

Turning to `O=C(Nc1cc(F)cc(F)c1)OC1CCC12CCC(c1ccccc1)CC2` (stereo not given), the inhibition is -4.2%.

Turning to `O=C(NCc1ccc(Cl)cc1)C1CCCN(c2nc3ccccc3o2)C1` (stereo not given), the inhibition is -10.7%.

`O=C(NCc1ccco1)C1(c2ccc(Cl)cc2)CCCC1`: the inhibition is 3.15%.

Regarding `CCOc1cc2ccccc2cc1C(=O)Nc1ccccn1`, the inhibition was -0.208%.

As to `O=C(NCCCN1CCOCC1)c1cc(-c2cccc(O)c2)on1`, the inhibition was -0.66%.

As to `Cc1nc2cc(NC(=O)NCc3ccccc3)ccc2o1`, the inhibition was -1.07%.

As to `CCN1CCCC1CNC(=O)c1cc2cc(OC)c(OC)cc2[nH]1` (stereo not given), the inhibition was 17.7%.

For the compound `NC(Cc1ccc(F)cc1)c1csc(Nc2nncc3ccccc23)n1` (stereo not given), the inhibition is -3.48%.

In the case of `C=CCc1cccc2cc(C(=O)OCC)c(=O)oc12`, the inhibition is 3.09%.

`COC(CNC(=O)[C@H](Cc1ccccc1)NC1(C(=O)NC2CCCCC2)CCCCC1)OC`: the inhibition was -1.53%.

`COc1ccc(S(=O)(=O)NCCCc2ccccc2)cc1`: the inhibition is -2.03%.

On to `Cc1ccccc1-n1nc(C)c2c1N=C1C(Cl)=CC(Cl)=CN1C2c1ccc(C(=O)O)cc1` (stereo not given), for which the inhibition was 51.3% (active).

As for `Cc1ccc(S(=O)(=O)N/N=C(\c2ccccc2)C2CC2)cc1`, the inhibition is -5.26%.

`COc1cc(/C=C/C(=O)n2cnc3ccccc32)cc(OC)c1OC`: the inhibition is 0.939%.

With `Nn1c(SCC(=O)Nc2cccc3ccccc23)nnc1-c1cc(-c2ccc(F)cc2)n[nH]1`, the inhibition was 8.09%.

Take `O=C(Nc1ccccc1[N+](=O)[O-])C1C(c2ccccc2)=C1c1ccccc1`: the inhibition was -5.32%.

Regarding `Cc1ccc(-c2nc(C3CCCN(S(=O)(=O)c4ccc(Br)s4)C3)no2)cc1` (stereo not given), the inhibition is -7.73%.

With `COc1ccc(-n2c(SCC(=O)Nc3ccccc3-c3ccccc3)nnc2-c2cccnc2)cc1`, the inhibition is 3.15%.

As for `O=C(NC1CCCCCC1)C1CCN(C(=O)c2ccc(Cl)cc2)CC1`, the inhibition is -0.793%.

For the compound `O=c1[nH]c(CN2CCOCC2)nc2scc(-c3ccccc3)c12`, the inhibition was -2.17%.

In the case of `COCC(C)n1c(SCc2ccc(C(=O)OC)o2)nc2ccccc2c1=O` (stereo not given), the inhibition is -0.047%.

Take `Clc1ccc(-n2c(SC/C=C/c3ccccc3)nnc2-c2ccco2)cc1`: the inhibition was 1.46%.

For `COc1ccc(-n2c(COc3ccc(C)cc3)nnc2SCC(=O)Nc2ccc(Oc3ccccc3)cc2)cc1`, the inhibition was 0.031%.

With `CCN1CCCC1CNC(=O)c1ccc2c(c1)NC(=O)/C(=C\c1ccccc1F)S2` (stereo not given), the inhibition is 21.8%.

`CN(CCc1ccccc1)C(=O)Cn1nc(-c2ccccc2)ccc1=O`: the inhibition is 4.36%.

As to `COc1ccc(CNC(=O)c2nnn(CC(=O)Nc3cc(C)cc(C)c3)c2N)cc1`, the inhibition was 0.097%.

For the compound `CCOC(=O)CCCNC(=O)COC(=O)/C=C/c1ccc2c(c1)OCO2`, the inhibition is -2.71%.

In the case of `CCOC(=O)c1c(C)[nH]c2c1-c1ccccc1C(=O)C2=O`, the inhibition was 82.9% (active).

As for `COc1ccc(NC(=O)C2Cc3c(-c4ccc(Cl)cc4)ccnc3O2)cc1` (stereo not given), the inhibition is 54.6% (active).

As to `Cc1ccccc1NC(=O)COC(=O)c1ccc(Sc2ncn[nH]2)c([N+](=O)[O-])c1`, the inhibition is -0.523%.

In the case of `COC(=O)c1ccccc1-n1cc(COC(=O)NCCc2ccccc2)nn1`, the inhibition is -1.58%.

Turning to `COc1ccc(N2CCN(CCNS(=O)(=O)c3ccc(C(C)(C)C)cc3)CC2)cc1`, the inhibition is 9.53%.

As to `CCC(=O)N1CCc2cc(S(=O)(=O)NC(C(=O)N3CCc4ccccc4C3)C(C)C)ccc21` (stereo not given), the inhibition is 59.8% (active).

On to `C=CCNCCCCOc1ccccc1`, for which the inhibition is 73.8% (active).

For `COC(=O)c1ccc(CSc2nnc(N)s2)o1`, the inhibition was -2.67%.

For `Cc1ccc(Cn2cc(COC(=O)N(C)Cc3ccccc3)nn2)cc1`, the inhibition was -1.9%.

Regarding `O=[N+]([O-])c1ccccc1Nc1ccc(O)cc1`, the inhibition is 81% (active).

For `O=C(NCc1ccco1)C1CCCN(S(=O)(=O)c2ccc(Cl)s2)C1` (stereo not given), the inhibition was 1.68%.

In the case of `CC1(C(=O)Nc2cccc(Oc3ccccc3)c2)CCN1Cc1ccccc1Cl` (stereo not given), the inhibition was -0.732%.

On to `O=C(CSc1nnc(COc2ccccc2)n1Cc1ccco1)c1ccc2ccccc2c1`, for which the inhibition is 0.338%.

In the case of `CC(=O)c1cc(-c2ccccc2)n(CC(=O)NC2CCCCC2)c1C`, the inhibition is 71.5% (active).

On to `CCNC(=O)C1(C)CCCN(C(=O)c2ccc3ccccc3n2)C1` (stereo not given), for which the inhibition was 104% (active).

As for `C=CCn1c(SCC(N)=O)nnc1-c1ccccc1OC`, the inhibition is -2.46%.

`Nc1nonc1-n1nnc(C(=O)N/N=C/C2CCCCC2)c1-c1ccccc1`: the inhibition was 4.38%.

For `Cc1ccc(S(=O)(=O)N(C)C)cc1NC(=O)/C=C/c1cccs1`, the inhibition is 57.7% (active).

For the compound `COc1ccc(-c2ccc(C(=O)NC(C)C)c3occc23)c(C)c1`, the inhibition was -1.69%.

Take `Nc1ccn([C@@H]2O[C@H](C(=O)N[C@H]3CCCCNC3=O)[C@@H](O)[C@H]2O)c(=O)n1`: the inhibition was -3.79%.

With `COc1ccccc1C(=O)CSc1nnc(-c2ccccn2)n1-c1ccccc1`, the inhibition is -4.28%.

In the case of `O=C(CSc1nc2ccccc2nc1N1CCCCC1)N1CCN(S(=O)(=O)c2cccc([N+](=O)[O-])c2)CC1`, the inhibition was -12%.

On to `COc1ccc(-n2c(SCC(=O)Nc3ccc4cn[nH]c4c3)nnc2-c2cccnc2)cc1`, for which the inhibition is 10.9%.

For the compound `O=C(CSc1nnnn1-c1ccccc1)NCc1ccco1`, the inhibition is -2.53%.

For the compound `O=C(NC(c1ccc(Cl)cc1)c1cnccn1)C1CCN(Cc2ccc(Cl)cc2)CC1` (stereo not given), the inhibition was -0.128%.

As for `COc1ccc(-n2c(COc3ccccc3)nnc2SCC(=O)Nc2ccc3c(c2)OCO3)cc1`, the inhibition was -0.703%.

`O=C(Nc1ccccc1C(=O)Nc1ccc(F)cc1)c1ccccc1F`: the inhibition is 0.274%.

`CCOc1ccccc1C(=O)Nc1cccc(C(=O)Nc2cc(C)ccn2)c1`: the inhibition was 1.28%.

For `C=CCn1c(=NC(=O)c2ccc(S(=O)(=O)N3CCCC3)cc2)sc2cc(NC(C)=O)ccc21`, the inhibition was 96.1% (active).

Take `O=C(CSc1nc2ccccc2s1)NN=Cc1ccc(O)cc1O`: the inhibition was 9.45%.

The record behind these values is PubChem BioAssay AID743445 (Broad Institute, 2014).
